According to PubChem BioAssay AID697 (Columbia University Molecular Screening Center, 2007):
Out of some 96,000 compounds screened, about 100 (0.1%) were called active.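 The calls were made as follows: active = activation at 2 µM above a set limit, the mean plus 5 SD (cut at about 37% in these data); inactive = the rest.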 The list comes from a sample in which actives are over-represented; it also holds similar structures and randomly drawn compounds.

The molecules below were run against Tyrosine-protein phosphatase non-receptor type 22 (Homo sapiens) (UniProt Q9Y2R2) (assay: enhancers of human PTPN22 catalytic activity – biochemical, DiFMUP fluorescence, 2 µM, primary screen (AID 697)). Details: recombinant LYP, at 2 µM, stronger effect = higher value, 0 = plate median, 100 = signal doubled.
Sequence of Tyrosine-protein phosphatase non-receptor type 22 (Homo sapiens) (Q9Y2R2 whole entry, looked up): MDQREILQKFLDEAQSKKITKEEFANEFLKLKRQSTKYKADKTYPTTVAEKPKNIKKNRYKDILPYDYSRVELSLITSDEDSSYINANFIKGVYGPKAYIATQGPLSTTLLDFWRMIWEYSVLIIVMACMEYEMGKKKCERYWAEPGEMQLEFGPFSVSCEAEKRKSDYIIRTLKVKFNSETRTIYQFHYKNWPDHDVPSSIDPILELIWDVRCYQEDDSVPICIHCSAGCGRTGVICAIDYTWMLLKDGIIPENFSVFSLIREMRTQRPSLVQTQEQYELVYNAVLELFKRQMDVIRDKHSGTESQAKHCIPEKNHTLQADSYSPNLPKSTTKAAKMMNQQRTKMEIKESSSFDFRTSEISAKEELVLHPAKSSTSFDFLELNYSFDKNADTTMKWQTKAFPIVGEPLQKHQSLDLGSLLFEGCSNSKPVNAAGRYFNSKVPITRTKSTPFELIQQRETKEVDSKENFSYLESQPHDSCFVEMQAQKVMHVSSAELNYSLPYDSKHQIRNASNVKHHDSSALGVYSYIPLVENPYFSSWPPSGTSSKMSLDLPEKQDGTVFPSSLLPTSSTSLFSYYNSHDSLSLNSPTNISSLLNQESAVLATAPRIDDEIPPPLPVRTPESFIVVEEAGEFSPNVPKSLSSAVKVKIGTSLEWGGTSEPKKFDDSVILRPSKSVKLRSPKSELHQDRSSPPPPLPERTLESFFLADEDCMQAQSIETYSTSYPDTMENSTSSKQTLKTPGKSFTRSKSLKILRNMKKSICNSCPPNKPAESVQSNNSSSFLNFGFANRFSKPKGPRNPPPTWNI

activation, inactive:
CS(=O)(=O)N(CC(=O)N1CCN(Cc2ccccc2)CC1)c1ccc2c(c1)OCCO2 -3.3%, Cc1ccc(-n2c(=O)c(C#N)cc3c(=O)n4ccccc4nc32)cc1C 5.7%, CCOC(=O)N1CCC(N(CCOC)C(=O)Nc2ccc(C)c(C)c2)CC1 -11.9%, COc1cc(C(=S)N2CCOCC2)cc(OC)c1OC(=O)c1cc([N+](=O)[O-])cc([N+](=O)[O-])c1 -4.3%, CO/N=C/c1ccc(N2CCN(C(=O)c3cccc(Cl)c3)CC2)c([N+](=O)[O-])c1 -0.2%, O=C(Cc1c(O)c2ccccc2[nH]c1=O)NCc1ccccc1 3.6%, C=CCn1c(SCCOc2ccc(OC)cc2)nnc1C(NC(=O)c1ccc(OC)cc1)C(C)C (stereo not given) -4.5%, Cc1ccc(C2=CSC3=NS(=O)(=O)CCN23)cc1C -4.4%, COc1cc2c(cc1OC)C(C(C)C)=NC(C)(C)C2 12.3%, Cc1ccc(C(=O)Nc2ccccc2C(=O)NC2CCCCC2)cc1S(=O)(=O)N1CCOCC1 -0.7%, COc1cccc(N(CC(=O)NCCSc2ccccn2)S(C)(=O)=O)c1 -4.5%, COC(=O)CSc1nc(C)c2ccc(OC)cc2n1 -3.9%, COc1ccccc1C(=O)Nc1ccc(NC(=O)c2ccco2)c(C)c1 7.2%, Cc1ccn(C(CC(=O)c2ccc(Br)cc2)C(=O)O)n1 (stereo not given) -7.9%, COC(=O)C1=C(C(=O)OC)C2(OC1c1ccc(Br)cc1)C(=O)c1ccccc1C2=O (stereo not given) -2.6%, O=C(CCNS(=O)(=O)c1ccccc1C(F)(F)F)NCc1ccc2c(c1)OCO2 13.9%, COc1ccc(CCN(C(=O)COc2ccccc2)c2nc(-c3ccccc3)cs2)cc1OC -13.3%, CCc1ccc(C2C(C#N)=C(N)Oc3n[nH]c(CC(=O)OC)c32)cc1 (stereo not given) 5.3%, N#C/C(=C/c1ccc(Cl)cc1)NC(=O)c1ccccc1 -6.7%, CCOC(=O)Cn1c(-c2cccnc2Cl)nc2ccccc21 15.2%, Cc1cccc(NC(=O)c2ccc(OCC(=O)NCc3ccccc3)cc2)c1C 6%, CCCCCCc1cc2cc(-c3nnc(-c4cccc(OC)c4)o3)c(=O)oc2cc1O -30.3%, O=C(Nc1ccccc1F)c1cc(S(=O)(=O)N2CCCCC2)cs1 -4.2%, CCCCN(CC)CCNC(=O)c1[nH]c(C)c(C(C)=O)c1C 1.3%, COc1ccc(C(=O)Cc2cnn(-c3ccccc3)c2)c(O)c1 -3%, O=C(COC(=O)c1ccccc1SCC(=O)NC1CCCCC1)NC1CCCCC1 -5.6%, COC(=O)[C@@H](NC(=O)Nc1cc(Cl)ccc1C)C(C)C 8.5%, CC(C)CC(=O)N1CCC(O)(CS(=O)(=O)Cc2ccccc2)CC1 -3.4%, COC(=O)c1ccccc1Sc1c(/C=N/OCc2ccc(Cl)cc2)c(C(F)(F)F)nn1C -3.5%, O=C(CSCc1ccc([N+](=O)[O-])cc1)Nc1cccc(C(=O)Nc2ccccc2C(=O)O)c1 1.6%, FC(F)(F)c1cnc(Oc2ccccc2-c2nnc(-c3ccc(Cl)cc3)o2)c(Cl)c1 4.7%, C=CCNC(=O)c1cc2nc(C3CC3)cc(C(F)F)n2n1 -5.5%, CCOC(=O)C1CSC(CC(=O)Nc2ccc(OCC)cc2)C(=O)N1 (stereo not given) 4.7%, Cc1noc(C)c1CSCC(=O)Nc1nc2ccc(Oc3ccccc3)cc2s1 1.8%, CC1=NN(/C(=N\c2nnc(C)s2)Nc2ccccc2)[C@H](c2ccc(C)cc2)S1 -6.4%, CCOC(=O)N1CCN(Cc2nc(N)nc(Nc3ccc(C)cc3)n2)CC1 7.7%, O=C(Nc1cc2ccccc2oc1=O)C1CCCCC1 -7.9%, CC(C)C(=O)Nc1cccc(NC(=S)NC(=O)C(c2ccccc2)c2ccccc2)c1 -14%, O=C(Nc1ccc2c(c1)CCC2)c1cccc(S(=O)(=O)N2CCN(c3ccc(F)cc3)CC2)c1 -11.2%, C=CCn1c(Oc2ccc(C(=O)OC)cc2)nc2c1c(=O)n(C)c(=O)n2C -3.9%, Cc1ccccc1-n1c(C)cc(/C=C2\NC(=O)NC2=O)c1C 12.1%, COc1ccccc1C(=O)N1CC2(C)CC1CC(C)(C)C2 (stereo not given) -6%, Cc1cc(C)n2nc(C(=O)NC(C)(C)C)nc2n1 3.4%, CCN(CC)CCNc1ccc(Cl)cc1[N+](=O)[O-] 14%, Cc1ccc(N2C(=O)CC(Sc3ncn[nH]3)C2=O)cc1 (stereo not given) -8.7%, CCc1ccc(C(=O)CSc2nnc(C)c(=O)[nH]2)cc1 -2.7%, COc1ccc(N(CC(=O)N/N=C/c2cccc3c2OCCO3)S(=O)(=O)c2ccc(NC(C)=O)cc2)cc1 7.5%, Cc1cc(C)c(S(=O)(=O)N2C=CC(C(F)(F)F)=NCC2)c(C)c1 16.2%, COCCn1c(=S)[nH]c2cc(C(=O)NCCc3ccc(OC)c(OC)c3)ccc2c1=O -10.7%, COc1ccc2c(c1)cc1n2CCN=C1NN 0.1%, Cc1cccc(C)c1OC(=O)CSc1nnc(-c2ccccc2)o1 1.3%, O=C(c1ccccc1)c1cc(-c2ccccn2)c(N2CCOCC2)s1 6.1%, CCn1nccc1C(=O)Nc1ccc(S(=O)(=O)NC23CC4CC(CC(C4)C2)C3)cc1 4.2%, c1ccc(-c2nccc(-c3ccc(-n4cnc5ccccc54)cc3)n2)nc1 -36.4%, N/C(=N\OC(=O)c1cc(-c2ccccc2)nc2ccccc12)c1ccncc1 -7.1%, Cc1onc(-c2ccccc2Cl)c1C(=O)OCC(=O)c1ccccc1 13.5%, CC(C)CNC(=O)CC(c1ccccc1)c1c(O)ccc2ccccc12 (stereo not given) -3.2%, N#Cc1ccccc1CN1C(=O)S/C(=C/c2cccn2-c2cccc(C(=O)O)c2)C1=O -30.2%, COCCCNC(=O)C1CC(=O)N(CCc2ccccc2)C1 (stereo not given) 3.1%, CC1(C)CCc2nc(SCc3ccccc3)c(C#N)cc2C1 7.1%
